Measurements reported in the supplement of paper PMC6555819.

Experiments:
Assay in all cases: PBM binding z-score (relative to random genomic background probes); higher = stronger binding; sequences stand for … in GC…GCGATTGACAGCGTAGAATGAAGG
[1] = system: FXR:RXRa (NR concentration 270 nM, RXRa partner concentration 90 nM)
In short: (§1)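 For binding z-scores, the reference was random background probes on custom Agilent 4×180K protein-binding microarrays. These arrays were incubated 1 h with ligand-free nuclear receptor dimers in PBS pH 7.4, 2% milk, 0.02% Triton X-100, 1 mM DTT, 0.2 mg/mL BSA and 0.4 mg/ml salmon testes DNA. Fluorescence was scanned after antibody detection of each partner (one per run) and regression-normalized.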

[2] = system: LXRa:RXRa (NR concentration 270 nM, RXRa partner concentration 90 nM)
In short: as §1

[3] = system: LXRa homodimer (NR concentration 270 nM)
In short: as §1

[4] = system: LXRb:RXRa (NR concentration 270 nM, RXRa partner concentration 90 nM)
In short: as §1

[5] = system: LXRb homodimer (NR concentration 270 nM)
In short: as §1

[6] = system: PPARa:RXRa (NR concentration 270 nM, RXRa partner concentration 90 nM)
In short: as §1

[7] = system: PPARg:RXRa (NR concentration 180 nM, RXRa partner concentration 90 nM)
In short: as §1

[8] = system: PPARg:RXRa 270nM:90nM, anti-RXR (NR concentration 270 nM, RXRa partner concentration 90 nM)
In short: as §1

[9] = system: PPARg:RXRa 30nM:10nM, anti-RXR (NR concentration 30 nM, RXRa partner concentration 10 nM)
In short: as §1

[10] = system: PPARg:RXRa 90nM:30nM, anti-RXR (NR concentration 90 nM, RXRa partner concentration 30 nM)
In short: as §1

[11] = system: PPARg:RXRa DBDmut IVT, anti-RXR (DBD mutation: RXRa K156A/R161A, NR concentration 270 nM, RXRa partner concentration 90 nM)
In short: as §1

[12] = system: PPARg:RXRa IVT, anti-PPARg (NR concentration 270 nM, RXRa partner concentration 90 nM)
In short: as §1

[13] = system: PPARg DBDmut:RXRa IVT, anti-PPARg (DBD mutation: PPARg1 K132A/R137A, NR concentration 270 nM, RXRa partner concentration 90 nM)
In short: as §1

[14] = system: PPARg DBDmut IVT, anti-PPARg (DBD mutation: PPARg1 K132A/R137A, NR concentration 270 nM)
In short: as §1

[15] = system: PPARg homodimer (NR concentration 180 nM)
In short: as §1

[16] = system: PXR:RXRa (NR concentration 270 nM, RXRa partner concentration 90 nM)
In short: as §1

[17] = system: PXR homodimer (NR concentration 270 nM)
In short: as §1

[18] = system: RARa:RXR (NR concentration 270 nM, RXRa partner concentration 90 nM)
In short: as §1

[19] = system: RARa homodimer (NR concentration 270 nM)
In short: as §1

[20] = system: RARb:RXRa (NR concentration 270 nM, RXRa partner concentration 90 nM)
In short: as §1

Sequence | PBM binding z-score [1] | PBM binding z-score [2] | PBM binding z-score [3] | PBM binding z-score [4] | PBM binding z-score [5] | PBM binding z-score [6] | PBM binding z-score [7] | PBM binding z-score [8] | PBM binding z-score [9] | PBM binding z-score [10] | PBM binding z-score [11] | PBM binding z-score [12] | PBM binding z-score [13] | PBM binding z-score [14] | PBM binding z-score [15] | PBM binding z-score [16] | PBM binding z-score [17] | PBM binding z-score [18] | PBM binding z-score [19] | PBM binding z-score [20]
AGTCAAAGTTCATGTAGGTAACGTAAGATATGCT | 6.48 | 5.94 | 4.83 | 3.65 | 1.37 | 4.9 | 6.75 | 6.37 | 3.09 | 5.61 | 0.795 | 4 | 1.62 | 2.1 | 3.26 | 5.3 | 5.21 | 3.76 | 0.859 | 4.81
TAGCCTAGGTCTTTGGGCCAGTATAGTACGCATC | -0.684 | -0.824 | -0.792 | -0.788 | -0.858 | -1.04 | 0.0223 | -0.571 | -0.609 | -0.513 | -0.223 | 0.546 | -1.01 | -0.496 | -0.656 | -0.782 | -0.961 | -0.806 | -0.737 | -0.161
ATCTCTCGGTAACAAGTTCAGTGAAAGAGAGGAC | 0.379 | 0.429 | 0.428 | 0.549 | 0.942 | 0.533 | 0.157 | 0.369 | 0.251 | 0.484 | -0.852 | 0.6 | 0.792 | 1.21 | 0.807 | 1.46 | 1.77 | 0.694 | 0.38 | 1.49
TAGACTAGGTCAGATCGGGCCAGTATACGCTATA | 1.54 | 0.872 | -0.254 | 0.626 | 0.289 | 2.47 | 3.05 | 2.82 | 1.07 | 2.03 | 4.39 | 5.26 | 1.46 | 0.155 | 0.192 | 0.932 | -0.501 | 1.18 | -0.174 | 2.99
TCTTGTCGATCAACAGGAGGTTAAGAAAGATCGA | 0.21 | 0.937 | 0.145 | 0.977 | -0.356 | 1.11 | -0.231 | 0.969 | 1.86 | 1.64 | 0.771 | 0.105 | -0.14 | -0.175 | -0.727 | 0.727 | -0.0541 | 0.726 | 0.067 | 0.397
GTACCAAGGTGAATAGGTCGTTGAAGAGTAGGCG | 1.03 | 0.815 | 0.077 | 0.828 | -0.492 | 2.34 | 1.56 | 2.06 | 0.379 | 1.17 | 1.8 | 2.92 | 0.0444 | -0.34 | 1.08 | 1.12 | 0.219 | 1.79 | 0.784 | 1.94
CCTACTGTGCCATCAGGTCATTGATATCAACGTT | 2.23 | 2.1 | 2.57 | 2.75 | 1.14 | 2.82 | 2.29 | 3.15 | 1.39 | 2.7 | 4.55 | 4.14 | 2.09 | 1.29 | 2.2 | 2.45 | 1.76 | 2.79 | 2.21 | 2.25
GCAGACACGTGAAACGCAGGTAACTCAGGGTGGC | -0.868 | -0.737 | -0.81 | -0.691 | -1.29 | -0.718 | 0.584 | -0.446 | -0.559 | -0.87 | -1.12 | -0.582 | -0.764 | -0.343 | -2.11 | -0.819 | -0.73 | -0.666 | -0.899 | -0.551
AGAATGAGGTTACCAAGGATCAGGGAAACGCTTG | 1.77 | 4.49 | -0.144 | 2.06 | -0.102 | 3.69 | 2.58 | 2.47 | 1.09 | 1.97 | 3.39 | 3.37 | 1.28 | 0.207 | 0.544 | 1.28 | 0.0221 | 2.01 | -0.233 | 2.04
ATACCAAGGTAATCGTGAGGTCGTTGATACTAAC | 1.31 | 1.48 | 0.673 | 1.29 | 0.295 | 1.38 | 0.484 | 0.308 | -0.0613 | 0.22 | 0.339 | 0.661 | 0.385 | 0.929 | 0.827 | 2.55 | 1.36 | 2.06 | -0.0819 | 1.07
ACTTACGGGGCAACGAGGTTATAGCACGCGTATA | 0.934 | 0.688 | -0.335 | 1.73 | 0.511 | 2.21 | 1.64 | 1.26 | 0.448 | 1.2 | 2.66 | 2.16 | 0.904 | 0.257 | 0.811 | 1.62 | 0.644 | 1.73 | 0.365 | 1.63
TCTTGTACATCAAGCAGGTTAAGAAAGCCTGAGT | 0.785 | 0.852 | -0.0231 | 0.861 | 0.106 | 1.05 | -0.153 | 1.37 | 3.03 | 2.18 | 1.65 | 0.61 | 0.553 | 1.57 | 0.286 | 0.6 | 0.247 | 0.598 | -0.095 | 0.538
TTACCAAGGTGAAAGGTCGTTGTTGCACGCCTTG | 3.74 | 3.17 | 0.187 | 3.12 | -0.415 | 5.29 | 8.39 | 7.47 | 6.57 | 8.04 | 2.71 | 4.85 | -0.135 | 0.857 | 1.39 | 3.78 | 0.253 | 5.2 | -0.175 | 3.09
TCTAGTTGGTCACGGAGGTCACACAGGACGGGTA | 3.66 | 3.54 | 2.46 | 3.05 | 0.75 | 3.83 | 3.74 | 3.76 | 3.51 | 3.91 | 2.41 | 4.28 | 0.872 | -0.126 | 3.68 | 4.78 | 3.02 | 4.72 | 1.58 | 3.98
CCGACTGGGGCACAAGGTTACCATAAGCCAGCCC | 0.122 | 1.73 | -0.433 | 0.74 | -1.16 | 2.2 | 2.92 | 3.16 | 0.724 | 2.49 | 3.82 | 4.45 | -0.334 | -0.282 | 1.62 | 0.226 | -0.93 | 0.828 | -0.242 | 1.46
GCTCGGAAGACAAGGTCAGAGCTTTGTCCGTAGA | 1.01 | 1.26 | -0.528 | 0.906 | -1.34 | 1.97 | 0.0442 | 0.519 | -0.417 | 0.239 | 0.0129 | 0.063 | -0.999 | -2.1 | 0.392 | 1.41 | -0.453 | 1.9 | -0.69 | 2.58
CCTACTCGGCCATTCAGAGGTCATTGATCATATG | 3.34 | 4.79 | 7.45 | 4.25 | 1.6 | 3.7 | 1.05 | 1.96 | 0.587 | 1.31 | 2.23 | 1.88 | 0.471 | 0.672 | 2.68 | 4.91 | 3.38 | 4.55 | 1.67 | 3.27
TCGAGTAGGATACCAATGGGGCATTCAGCTTTCT | -0.594 | -0.525 | -0.966 | -0.394 | -0.758 | -0.335 | -0.0828 | -0.0523 | 0.785 | 0.306 | 1 | -0.141 | -0.244 | -1.29 | -1.04 | -0.677 | -0.988 | -1.18 | -1.27 | -0.402
